Laboratory results taken from PubChem BioAssay (NCATS).
Values joined by “and” are separate entries in the source; they are usually repeats but may differ in a detail not shown here. Equal entries are not always repeated. Results filed as inconclusive are left out. Active and inactive are the calls of the source. Calls follow the shape of the dose curve; as a rule, active = well fitted curve in the direction sought with a large enough effect; inconclusive = small, poorly fitted or top-dose-only effect, or another doubt; inactive = no such curve, though single readings can be large; an effect the other way counts as inactive or inconclusive.

How the values were obtained:
[1] = biological target: Cellular tumor antigen p53 (Homo sapiens) (UniProt P04637); assay: Primary qHTS for small molecule compounds that upregulate eGFP-tagged delta133p53alpha (in N-terminal) cells. (AID 2060322); details: NCI-H358 eGFP-delta133p53alpha fluorescence, 24 h; activation: active compounds read high; also: nearly all actives have a fitted effect of over 75% in size; also: potency is read from the fitted curve at half-maximal effect;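 as to activation: cells pre-induced with doxycycline then dosed without doxycycline; series mostly up to about 56 µM; 0% = DMSO vehicle and 100% = reference activator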
Summary of the method: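 NCI-H358 cells pre-induced 24 h with 10 ng/ml doxycycline for eGFP-delta133p53alpha, plated dox-free and exposed 24 h at 37C to titrated compounds. Fixed, Hoechst-stained; gated GFP peak intensity by laser scanning cytometry, normalized to DMSO (0%) and 57.5 uM 5-azacytidine (100%).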

[2] = biological target: Aldehyde dehydrogenase, mitochondrial (Homo sapiens) (UniProt P05091); assay: qHTS for Inhibitors of the Aldehyde Dehydrogenase Family (ALDH2) Primary screen (AID 2061308);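 also: plate controls were vehicle for no effect and reference inhibitor for full effect; nearly all actives have a fitted effect of over 55% in size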
[3] = biological target: Retinaldehyde dehydrogenase 3 (Homo sapiens) (UniProt P47895); assay: qHTS for Inhibitors of the Aldehyde Dehydrogenase Family (ALDH1A3) Primary screen (AID 2061315);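 also: plate controls were DMSO vehicle for no effect and reference inhibitor for full effect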
[4] = BET inhibitor-based combinations targeting novel dependencies in MECOM-rearranged (r) AML: SET-2 cell line (AID 2202231); details: SET-2 AML cells viability, CellTiter-Glo luminescence, 48 h; viability: active compounds read low, concentration not given here; also: nearly all actives have a fitted effect of over 35% in size; also: potency is read from the fitted curve at half-maximal effect;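 as to viability: plate controls were DMSO treated cells for no effect and wells without cells for full effect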
Summary of the method: (§1)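 A 48 hr incubation preceded viability reading by CellTiter-Glo, with 15 min room-temperature development. Dose series had 11 points; normalization used DMSO and empty wells; AUC was computed and mean-centered per line as Z-AUC.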

[5] = BET inhibitor-based combinations targeting novel dependencies in MECOM-rearranged (r) AML: OCI-AML3 cell line (AID 2202232); details: Potency: OCI-AML3 viability; also: potency is read from the fitted curve at half-maximal effect; nearly all actives have a fitted effect of over 35% in size
Summary of the method: as §1

[6] = BET inhibitor-based combinations targeting novel dependencies in MECOM-rearranged (r) AML: MV-4-11 cell line (AID 2202233); also: potency is read from the fitted curve at half-maximal effect; nearly all actives have a fitted effect of over 45% in size
Summary of the method: (§2)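 Each compound is tested in an 11-point concentration series against 500 seeded cells/well for 48 hr. The luminescent viability signal is normalized to DMSO and blank wells, then reduced to AUC and a cell-line-centred Z-AUC.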

[7] = BET inhibitor-based combinations targeting novel dependencies in MECOM-rearranged (r) AML: HNT-34 cell line (AID 2202234); also: potency is read from the fitted curve at half-maximal effect; nearly all actives have a fitted effect of over 35% in size
Summary of the method: as §2

[8] = BET inhibitor-based combinations targeting novel dependencies in MECOM-rearranged (r) AML: UCSD-AML1 cell line (AID 2202235); also: potency is read from the fitted curve at half-maximal effect; nearly all actives have a fitted effect of over 40% in size
Summary of the method: as §2

[9] = BET inhibitor-based combinations targeting novel dependencies in MECOM-rearranged (r) AML: AML-191 cell line (AID 2202236; also: potency is read from the fitted curve at half-maximal effect; nearly all actives have a fitted effect of over 35% in size)
Summary of the method: as §1

[10] = biological target: Aldehyde dehydrogenase 1A1 (Homo sapiens) (UniProt P00352); assay: qHTS for Inhibitors of the Aldehyde Dehydrogenase Family (ALDH1A1) Confirmatory screens (AID 2061316); also: % is scaled to controls: 0 for no effect and ±100 for the full control effect; nearly all actives have a fitted effect of over 65% in size
[11] = BET inhibitor-based combinations targeting novel dependencies in MECOM-rearranged (r) AML: AML-194 cell line (AID 2202237; also: potency is read from the fitted curve at half-maximal effect; nearly all actives have a fitted effect of over 40% in size)
Summary of the method: as §1

Chain of Cellular tumor antigen p53 (Homo sapiens) (P04637 whole entry, looked up): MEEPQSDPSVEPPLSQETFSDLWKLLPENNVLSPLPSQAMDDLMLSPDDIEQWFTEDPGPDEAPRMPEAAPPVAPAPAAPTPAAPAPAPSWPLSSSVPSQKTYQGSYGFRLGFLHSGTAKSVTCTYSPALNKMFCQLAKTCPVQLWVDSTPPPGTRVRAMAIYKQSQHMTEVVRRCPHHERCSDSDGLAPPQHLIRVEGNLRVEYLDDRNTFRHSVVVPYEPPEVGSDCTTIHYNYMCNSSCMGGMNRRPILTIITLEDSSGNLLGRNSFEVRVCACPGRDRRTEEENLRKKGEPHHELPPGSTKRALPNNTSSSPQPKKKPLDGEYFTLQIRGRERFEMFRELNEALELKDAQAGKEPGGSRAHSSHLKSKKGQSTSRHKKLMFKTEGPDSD

CCCOc1ccc(CCc2nc3cc(-c4c(C)noc4C)ccc3n2CCN2CCOCC2)cc1
inactive: activation [1] -35.8% | Potency [2] | Potency [3]
active: Potency [4] 20.9 µM | Potency [5] 16.6 µM | Potency [6] 18.6 µM | Potency [7] 14.8 µM

COc1c2c(c(C)c3c1C(=O)OC3)OC1(C)CC(O)C34OC(OC)(CCC3(C)C1C2)OC4(C)CO (stereo not drawn)
inactive: activation [1] 13% | Potency [2] | Potency [3]

CC(=O)Nc1nc(C)c(-c2ccc(Cl)c(S(=O)(=O)NCCO)c2)s1
active: Potency [4] 14.8 µM | Potency [5] 8.33 µM | Potency [6] 3.72 µM | Potency [7] 5.25 µM | Potency [8] 3.72 µM | Potency [9] 5.25 µM
inactive: activation [1] 12.7% and -14.3% | Potency [2] | Potency [3]

CO[C@H]1C[C@@H]2CC[C@@H](C)[C@@](O)(O2)C(=O)C(=O)N2CCCC[C@H]2C(=O)O[C@H]([C@H](C)C[C@@H]2CC[C@@H](OP(C)(C)=O)[C@H](OC)C2)CC(=O)[C@H](C)/C=C(\C)[C@@H](O)[C@@H](OC)C(=O)[C@H](C)C[C@H](C)/C=C/C=C/C=C/1C
active: Potency [4] 23.5 µM | Potency [5] 23.5 µM | Potency [6] 14.8 µM | Potency [7] 1.48 µM | Potency [8] 0.0033 µM
inactive: activation [1] 3% | Potency [2] | Potency [3]

CC(C)(O[C@@H]1O[C@H](CO)[C@@H](O)[C@H](O)[C@H]1O)C(OC(=O)/C=C\c1ccc(O)cc1)C(=O)OCc1ccc(O[C@@H]2O[C@H](CO)[C@@H](O)[C@H](O)[C@H]2O)cc1 (stereo partly drawn)
inactive: activation [1] -8.4% | Potency [2] | Potency [3]

Cc1nc(NC(=O)N2CCC[C@H]2C(N)=O)sc1-c1ccnc(C(C)(C)C(F)(F)F)c1
inactive: activation [1] -25% | Potency [2] | Potency [3] | viability [4] 89%

C=C1C(=O)O[C@@H]2[C@H]1CC[C@H](C)C(CCC(=O)O)C2(C)O (stereo partly drawn)
inactive: Potency [2] | Potency [3]
active: Potency [1] 23.9 µM

CCC(O)C(C)C1CCC(C(C)C(=O)O)O1 (stereo not drawn)
inactive: activation [1] 13.4% | Potency [2] | Potency [3] | Potency [10]

O=C(Nc1nc2cccc(-c3ccc(CN4CCS(=O)(=O)CC4)cc3)n2n1)C1CC1
inactive: Potency [2] | Potency [3]
active: Potency [1] 43.2 µM and 34.3 µM | Potency [4] 18.6 µM | Potency [5] 14.8 µM | Potency [6] 3.32 µM | Potency [7] 14.8 µM | Potency [8] 5.9 µM | Potency [9] 9.34 µM

CC(C)(C)c1nc(-c2cccc(NS(=O)(=O)c3c(F)cccc3F)c2F)c(-c2ccnc(N)n2)s1
inactive: Potency [2] | Potency [3] | viability [4] 98%
active: Potency [1] 26.9 µM

C=CC(C)(C)C1(CC2NC(=O)C3CCCN3C2=O)C(=O)Nc2cc3c(cc21)C=CC(C)(C)O3 (stereo not drawn)
inactive: activation [1] 6.87% | Potency [2] | Potency [3]

NC1(Cc2ccc(Cl)cc2)CCN(c2ncnc3[nH]ccc23)CC1
inactive: activation [1] -4.16% and 18.8% | Potency [2] | Potency [3]
active: Potency [4] 14.8 µM | Potency [5] 6.61 µM | Potency [6] 7.42 µM | Potency [7] 7.42 µM | Potency [8] 5.25 µM

Cc1ccc(C)c(S(=O)(=O)n2cnc3ccccc32)c1
inactive: activation [1] 1% | Potency [2] | Potency [3]

CC1=C(CCC(C)CC(=O)O)[C@@]2(C)CCCC(C)(C)C2CC1=O (stereo partly drawn)
inactive: activation [1] -29.5% | Potency [2] | Potency [3]

COCCCc1sc(-c2ccccc2)nc1C(=O)Nc1ccccc1-c1nc2cc(CN3CCCC3)cnc2s1
active: Potency [5] 9.1 µM
inactive: activation [1] -4.33% | Potency [2] | Potency [3] | viability [4] 121%

CC1CCN(c2cc(N3CCN(C)CC3)ccc2NC(=O)c2cc(C#N)c[nH]2)CC1
active: Potency [5] 20.9 µM | Potency [6] 8.33 µM | Potency [7] 26.3 µM | Potency [8] 20.9 µM | Potency [9] 20.9 µM | Potency [11] 23.5 µM
inactive: activation [1] 4.19% and 20.5% | Potency [2] | Potency [3] | viability [4] 116%

c1cncc(CN2CCC(n3ncc4c(N5CCOCC5)nc(-c5ccc6[nH]ccc6c5)nc43)CC2)c1
active: Potency [4] 3.72 µM | Potency [5] 7.42 µM | Potency [6] 3.72 µM | Potency [7] 2.95 µM | Potency [8] 0.833 µM
inactive: activation [1] -11.7% and 12.5% | Potency [2] | Potency [3]

FC(F)(F)c1ccc(Nc2nc(-c3c(C(F)(F)F)nc4ccccn34)cs2)cc1
inactive: activation [1] -3.82% | Potency [2] | Potency [3]
active: Potency [4] 0.833 µM | Potency [5] 0.417 µM | Potency [6] 0.417 µM | Potency [7] 0.332 µM | Potency [8] 0.332 µM | Potency [9] 0.296 µM

Cn1c(=O)n(-c2ccc(C(C)(C)C#N)cc2)c2c3cc(-c4cnc5ccccc5c4)ccc3ncc21
inactive: activation [1] 13% and 27.3% | Potency [2] | Potency [3]
active: Potency [4] 0.17 µM | Potency [5] 0.241 µM | Potency [6] 0.17 µM | Potency [7] 0.135 µM | Potency [8] 0.0428 µM | Potency [9] 0.0428 µM

CC12CC(c3ccoc3)OC(=O)C1CCC1(C)C2CCC(O)C1(C)O (stereo not drawn)
inactive: activation [1] 23.7% | Potency [2] | Potency [3]

CC(C)[C@H]1CC[C@@]2(O)COC(=O)[C@H]2[C@@H]1/C=C(\CO)C(=O)O
inactive: activation [1] -2.29% | Potency [2] | Potency [3]

O=C(Nc1ccccc1-c1cn2c(CN3CCNCC3)csc2n1)c1cnc2ccccc2n1
active: Potency [4] 8.33 µM | Potency [5] 20.9 µM | Potency [6] 5.25 µM | Potency [7] 20.9 µM | Potency [8] 8.33 µM | Potency [9] 7.42 µM | Potency [11] 8.33 µM
inactive: activation [1] -29.5% | Potency [2] | Potency [3]
